Measured values taken from PubChem BioAssay AID793 (The Scripps Research Institute Molecular Screening Center, 2007).
“And” between values parts separate entries of the source, which are not always exact repeats. Equal entries are not always repeated. About 1,400 (1%) of roughly 140,000 compounds were called active. This is one part of a sample in which actives are shown more often than they occur. Cut-off read from the data, not from the text of the source: active = inhibition above about 17%; inactive = the rest. Some compounds were tested as several samples or in several runs, with calls that do not always agree.

molecular target: Neuropeptide Y receptor type 2 (Homo sapiens) (UniProt P49146); test: NPY-Y2 receptor antagonists, primary screen, cell-based (AID 793); conditions: NPY-Y2 expressing cells, antagonist mode; at 2.7 µM; stronger effect = higher value;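 note: 0% = vehicle with agonist challenge and 100% = reference antagonist with challenge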
Sequence (P49146 whole entry, looked up): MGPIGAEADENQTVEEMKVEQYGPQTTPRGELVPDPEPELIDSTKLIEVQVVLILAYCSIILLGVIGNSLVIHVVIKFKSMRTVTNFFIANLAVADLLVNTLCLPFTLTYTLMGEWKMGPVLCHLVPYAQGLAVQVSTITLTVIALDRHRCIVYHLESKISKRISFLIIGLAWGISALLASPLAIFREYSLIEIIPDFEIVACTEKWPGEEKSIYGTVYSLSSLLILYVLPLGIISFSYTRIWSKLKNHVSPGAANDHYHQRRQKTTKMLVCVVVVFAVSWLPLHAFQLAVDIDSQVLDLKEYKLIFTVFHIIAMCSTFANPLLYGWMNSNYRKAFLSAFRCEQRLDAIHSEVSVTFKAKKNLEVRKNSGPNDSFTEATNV

| SMILES | inhibition |
| --- | --- |
| O=C(O)/C(=C/c1cccnc1)NC(=O)c1ccccc1 | 0.95% (inactive) |
| Cc1cnc(NC(=O)CSc2nnc(-c3ccc(Cl)cc3Cl)n2N)s1 | 0.61% (inactive) |
| c1ccc(-c2cc3c(NCC4COc5ccccc5O4)ncnc3s2)cc1 (stereo not drawn) | 22.8% (active) |
| C=CCNCCCCOc1ccccc1 | 28.3% (active) |
| O=C(Nc1ccccc1N1CCCCC1)c1cccc(F)c1 | 8.36% (inactive) |
| C=CCn1c(=N)n(CC(O)COc2ccc(OC)cc2)c2ccccc21 (stereo not drawn) | 10.5% (inactive) |
| CCCn1c(N)c(C(=O)CSc2nnc(-c3cccnc3)n2-c2ccc(C)cc2C)c(=O)[nH]c1=O | 2.5% (inactive) |
| Cc1ccc(S(=O)(=O)N2CCN(CC(=O)N/N=C/c3ccc(Br)s3)CC2)cc1 | -1.25% (inactive) |
| COc1cc(OC)c(NC(=O)c2ccc(Br)o2)cc1Cl | -1.32% (inactive) |
| O=C(Nc1ccccc1)N1CCN(Cc2ccccc2)CC1 | 0.29% (inactive) |
| Cc1ccc(CC(=O)Nc2ccc(OC(F)F)c(Cl)c2)cc1C | 1.54% (inactive) |
| COc1ccc(OC)c2c(N)c(C#N)c(C(F)(F)C(F)(F)F)nc12 | -1.33% (inactive) |
| CN(C)CCNC(CC(=O)Nc1ccc(Cl)c(Cl)c1)C(=O)O (stereo not drawn) | 0.54% (inactive) |
| COc1ccc(/C=C/C(=O)c2cc(Br)ccc(=O)c2O)cc1 | 5.15% (inactive) |
| O=C(Nc1ccc(N2C(=O)c3cccc4cccc(c34)C2=O)cc1)c1ccc(N2CCCCC2)c([N+](=O)[O-])c1 | 0.97% (inactive) |
| O=C1OC(/C=C/c2ccccc2)=NC/1=C/c1ccco1 | 0.56% (inactive) |
| CN(Cc1ccccc1)Cc1ccccc1F | 1.28% (inactive) |
| N#Cc1c(N)nc2c3c(sc(=N)c2c1N)NC(=O)CC3c1ccccc1Cl (stereo not drawn) | 1.65% (inactive) |
| COc1ccc(-c2nn(-c3ccccc3)cc2/C=N/Nc2ccccn2)cc1OC | 9.59% (inactive) |
| Cc1ccc(C(=O)C[n+]2cc(-c3ccccc3)n3c2CCCCC3)cc1 | 13.7% (inactive) and 24.1% (active) |

| SMILES | inhibition |
| --- | --- |
| O=C(C(=O)N1CCc2ccccc2C1)N1CCc2ccccc2C1 | -0.59% (inactive) |
| O=C(NC(Nc1nc2ccc([N+](=O)[O-])cc2s1)(C(F)(F)F)C(F)(F)F)c1ccccc1 | 29.6% (active) |
| CCCOC(=O)c1ccc(N2C(=O)c3ccccc3C2=O)cc1 | -1.24% (inactive) |
| Cc1ccc2c(c1)C(c1ccccc1)N(C(=O)c1ccc(S(=O)(=O)N3CCOCC3)cc1)CC(=O)N2 (stereo not drawn) | 0.56% (inactive) |
| Cc1cc(=O)oc2cc(OCC3CC(c4ccccc4Cl)=NO3)ccc12 (stereo not drawn) | 10.7% (inactive) |
| Cc1cccc(OCC(O)Cn2c(=N)n(CCN3CCOCC3)c3ccccc32)c1 (stereo not drawn) | 19.8% (active) |
| Nc1nc(SCc2ccc([N+](=O)[O-])cc2)c2ncn(C3OC(CO)C(O)C3O)c2n1 (stereo not drawn) | 1.64% (inactive) |
| CCOC(=O)Cc1csc(SCC(=O)NC(C)C23CC4CC(CC(C4)C2)C3)n1 (stereo not drawn) | 5.04% (inactive) |
| COc1ccnc(Oc2ccccc2)n1 | 1.08% (inactive) |
| NC(=O)CC[C@@H]1NC(=O)[C@@H]2CCCN2C(=O)c2cc([N+](=O)[O-])cc(F)c2NCCC[C@@H](C(N)=O)NC1=O | -1.38% (inactive) |
| C/C(=N\NC(=O)CNC(=O)C(c1ccccc1)c1ccccc1)c1ccc(C)cc1 | 1.86% (inactive) |
| Cc1nnc(NC(=O)/C=C/c2ccco2)s1 | 10.7% (inactive) |
| COc1ccc(C(C(=O)NC2CCCCC2)N(C(=O)Cc2c[nH]c3ccccc23)c2ccccc2)cc1OC (stereo not drawn) | 0.1% (inactive) |
| COc1ccc(CCNC(=O)CSc2nc(-c3ccc(OC)c(OC)c3)ccc2C#N)cc1 | 4.73% (inactive) |
| Cc1ccc(C(=O)N/C(=C/c2cccnc2)C(=O)O)cc1 | 2.3% (inactive) |
| COCCN1C(=O)N[C@@H](c2ccccc2)C(C(=O)OC)=C1C | 1.37% (inactive) |
| CCOc1ccc(NC(=O)CSc2nc3ccccc3c(=O)n2Cc2cccs2)cc1 | 1.51% (inactive) |
| CCCCOC(=O)Nc1sc2nc(C)cc(C)c2c1-n1cccc1 | 4.45% (inactive) |
| O=S(=O)(NCCSc1ccccn1)c1ccc(Cl)cc1 | 6% (inactive) |
| Cc1ccc(O)c(CNc2nc3ccccc3n2C)c1 | -2.2% (inactive) |

| SMILES | inhibition |
| --- | --- |
| O=C(CC(O)(C(F)(F)F)C(F)(F)F)Nc1ccc(Cl)c(Cl)c1 | 24.4% (active) |
| O=C(COC(=O)/C(=C/c1cccs1)c1cccs1)NCc1ccccc1Cl | 5.33% (inactive) |
| Cc1ccc(Sc2cc(N3CCOCC3)nc(-c3ccccc3)n2)cc1 | -0.14% (inactive) |
| CCCCNC(=O)C1(c2ccc(OC)cc2)CCOCC1 | 3.6% (inactive) |
| CCCCN(CC)C(=O)c1ccccc1Oc1ccccc1 | 9.08% (inactive) |
| CC1CCN(C(=S)NC2CC3CCC2C3)CC1 (stereo not drawn) | 1.13% (inactive) |
| N#Cc1ccc(N2Cc3ccccc3/C2=N/C(=O)Nc2ccc(Cl)cc2)cc1 | 108% (active) |
| Cc1cccc(N2Cc3ccccc3C2=NC(=O)c2ccc(Cl)nc2)c1 | 1.24% (inactive) |
| CC1CN(S(=O)(=O)c2ccc(C(=O)Nc3sccc3C(N)=O)cc2)CC(C)O1 (stereo not drawn) | -0.61% (inactive) |
| N#CCOc1ccc(C2=NO[C@@H]3[C@@H]4C[C@@H]([C@H]5C(=O)N(c6ccc7c(c6)OCO7)C(=O)[C@@H]45)[C@H]23)cc1 | 3.09% (inactive) |
| COc1cccc(NC(=O)Cc2ccc(C)cc2)c1 | 3.66% (inactive) |
| CCCCC(O)(CCCC)C(=O)NN(C(=O)CCl)c1ccccc1 | 21.9% (active) |
| Cc1ccc(C(CC(=O)O)Nc2nc(N3CCCCC3)nc(N3CCCCC3)n2)cc1 (stereo not drawn) | 1.53% (inactive) |
| Cc1ccc(S(=O)(=O)N(Cc2ccc(Cl)cc2)c2ccccc2C(=O)NCc2cccnc2)cc1 | 35% (active) |
| O=C(Nc1nnc(C2COc3ccccc3O2)o1)c1ccc(F)cc1 (stereo not drawn) | 7.93% (inactive) |
| CCOC(=O)c1c(C)n(C)c2ccc(OC)c(NS(=O)(=O)CC)c12 | -1.01% (inactive) |
| COc1ccc(N2CCN(Cc3nnc(-c4ccccc4)o3)CC2)cc1 | 3.16% (inactive) |
| CCCC(=O)Nc1cccc(NC(=S)NC(=O)C(C)Oc2ccc(Cl)cc2Cl)c1 (stereo not drawn) | 0.34% (inactive) |
